Assay results published in PubChem BioAssay AID1053205 (Broad Institute, 2014).
Potency and affinity values are given separately. Records with an inconclusive call do not appear. Calls of active or inactive are those of the source.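 How the source made its calls: active means compounds lowering the FRET ratio whose fitted half-maximal concentration is at most twice their top tested dose; inconclusive means flat partial drop between 30 and 70 percent, or bad fit; inactive means the rest.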

Molecular target: Voltage-dependent L-type calcium channel subunit alpha-1D (Homo sapiens) (UniProt Q01668)
Sequence (Q01668 whole entry, looked up, the tested form may be a part): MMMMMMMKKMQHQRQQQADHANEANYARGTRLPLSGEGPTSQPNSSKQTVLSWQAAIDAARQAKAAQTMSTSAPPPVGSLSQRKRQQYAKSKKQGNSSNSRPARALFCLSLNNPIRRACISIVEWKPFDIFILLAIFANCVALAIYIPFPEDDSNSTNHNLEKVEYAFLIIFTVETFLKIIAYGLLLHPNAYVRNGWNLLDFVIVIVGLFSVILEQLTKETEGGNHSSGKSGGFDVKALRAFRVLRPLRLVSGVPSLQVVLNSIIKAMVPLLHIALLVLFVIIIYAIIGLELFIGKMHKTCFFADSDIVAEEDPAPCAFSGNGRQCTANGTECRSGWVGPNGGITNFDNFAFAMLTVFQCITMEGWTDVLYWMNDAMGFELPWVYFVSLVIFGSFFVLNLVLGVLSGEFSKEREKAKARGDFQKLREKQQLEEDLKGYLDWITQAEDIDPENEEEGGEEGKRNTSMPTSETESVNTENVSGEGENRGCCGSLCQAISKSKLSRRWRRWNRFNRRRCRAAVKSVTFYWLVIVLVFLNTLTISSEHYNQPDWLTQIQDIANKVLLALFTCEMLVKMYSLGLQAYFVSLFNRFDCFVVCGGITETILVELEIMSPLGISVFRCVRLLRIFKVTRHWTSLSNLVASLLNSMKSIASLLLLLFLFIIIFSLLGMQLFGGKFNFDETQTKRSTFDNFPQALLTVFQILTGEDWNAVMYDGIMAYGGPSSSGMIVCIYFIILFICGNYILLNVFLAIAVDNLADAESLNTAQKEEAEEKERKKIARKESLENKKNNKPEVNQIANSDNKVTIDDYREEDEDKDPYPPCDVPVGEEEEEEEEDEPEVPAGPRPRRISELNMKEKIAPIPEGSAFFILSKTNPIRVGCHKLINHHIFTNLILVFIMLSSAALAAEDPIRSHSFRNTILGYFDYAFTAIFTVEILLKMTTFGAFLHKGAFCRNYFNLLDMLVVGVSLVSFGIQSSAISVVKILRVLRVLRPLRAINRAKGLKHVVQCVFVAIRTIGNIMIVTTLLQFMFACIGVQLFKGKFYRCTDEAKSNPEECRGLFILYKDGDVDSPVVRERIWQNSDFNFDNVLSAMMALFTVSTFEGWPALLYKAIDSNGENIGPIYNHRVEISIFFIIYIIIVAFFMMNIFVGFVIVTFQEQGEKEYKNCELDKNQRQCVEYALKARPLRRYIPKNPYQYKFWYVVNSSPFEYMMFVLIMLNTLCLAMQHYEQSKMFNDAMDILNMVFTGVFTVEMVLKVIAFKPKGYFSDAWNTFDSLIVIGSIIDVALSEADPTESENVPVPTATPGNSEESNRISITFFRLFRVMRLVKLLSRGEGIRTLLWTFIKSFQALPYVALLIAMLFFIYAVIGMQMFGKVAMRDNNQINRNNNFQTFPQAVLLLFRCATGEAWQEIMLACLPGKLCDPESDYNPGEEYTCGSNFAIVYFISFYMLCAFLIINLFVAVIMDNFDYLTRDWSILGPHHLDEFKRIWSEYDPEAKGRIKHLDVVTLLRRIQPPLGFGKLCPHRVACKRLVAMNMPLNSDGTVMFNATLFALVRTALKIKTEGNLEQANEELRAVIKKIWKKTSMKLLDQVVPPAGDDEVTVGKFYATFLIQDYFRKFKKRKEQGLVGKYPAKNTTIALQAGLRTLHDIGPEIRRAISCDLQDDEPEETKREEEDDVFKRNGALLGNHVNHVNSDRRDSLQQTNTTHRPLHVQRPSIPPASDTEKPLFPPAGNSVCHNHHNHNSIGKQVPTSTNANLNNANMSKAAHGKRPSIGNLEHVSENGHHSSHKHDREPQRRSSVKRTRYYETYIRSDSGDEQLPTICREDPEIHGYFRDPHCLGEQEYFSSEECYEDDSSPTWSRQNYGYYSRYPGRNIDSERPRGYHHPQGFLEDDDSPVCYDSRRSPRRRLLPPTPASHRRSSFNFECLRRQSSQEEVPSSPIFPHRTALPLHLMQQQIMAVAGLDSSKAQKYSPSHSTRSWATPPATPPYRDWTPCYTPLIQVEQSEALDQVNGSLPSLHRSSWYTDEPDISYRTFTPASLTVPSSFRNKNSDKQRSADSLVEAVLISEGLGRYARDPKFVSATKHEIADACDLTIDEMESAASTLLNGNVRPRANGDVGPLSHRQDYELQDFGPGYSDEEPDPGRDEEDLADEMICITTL
Assay: disruptors of CaV1.3 IQ/ICDI domain association – cell-based, HEK293, YFP-IQ/CFP-ICDI FRET, cherry-picks, dose response (AID 1053205);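 further: 0% = median of neutral control wells and -100% = median of positive control wells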
Conditions: HEK293 YFP-IQ/CFP-ICDI FRET ratio, 10 min; series mostly up to 35 µM; FRET change, negative = inhibition: at the top concentration

FRET change, negative = inhibition, inactive:
COc1ccc(C2c3ccc(O)cc3Oc3ncn4nc(-c5ccccn5)nc4c32)cc1 (configuration not stated) -40%
N#C/C(=C\c1ccco1)C(=O)Nc1cccc2ncccc12 2.87%
CC(C)(C)c1csc(N/N=C/c2ccc(O)cc2)n1 -17.3%
CSC1=NSC2=NC(=O)/C(=C/c3coc4ccc(O)cc4c3=O)C(=N)N12 380%
CCCOc1c(Br)cc(C2C3=C(CCCC3=O)N(C)C3=C2C(=O)CCC3)cc1OC 109% [at 16 µM]
CCOC(=O)C1CCCN(CCCc2ccccc2)C1 (configuration not stated) 3.01%
Cc1oc(/N=C/c2ccc(F)cc2)c(C#N)c1C 8.86%
CN(C)CCOCCOc1ccc(Cl)c2ccccc12 8.55%
CC(C)(C)[C@H]1CCC(=O)N([C@H](CSc2ccccc2)Cc2ccccc2)CC1 -35.3%
Cc1ccc(S(=O)(=O)Nc2ccc(Nc3ccccc3)cc2)cc1 14.1%
Cc1nc2ccc(S(=O)(=O)Nc3ccc(-c4nc5cccnc5s4)cc3)cc2s1 -13.8%
CC(=O)Oc1ccc(C(=O)Nc2cc(C)on2)cc1 58.3%
CC(=O)c1cc2ccc(O)cc2oc1=O 317%
CCOC(=O)c1cc2c(=O)n3cccc(C)c3nc2n(CC(C)C)c1=NC(=O)c1ccco1 159% [at 8 µM]
COc1ccc(CCN=C(N)NS(=O)(=O)c2ccc(F)cc2)cc1 13.4%
Cc1cccc2sc(NNC(=O)c3ccc(S(=O)(=O)N4CCCC(C)C4)cc3)nc12 (configuration not stated) -1.05%
CC(C)CCN(CCC(C)C)CC(O)Cn1c2ccccc2c(=O)c2ccccc21 (configuration not stated) 20.5%
Cc1c(C(=O)NCc2cccc(C(F)(F)F)c2)sc(=O)n1Cc1ccc(C(=O)N(C)C)cc1 -8.19%
Cc1c(Nc2c3ccccc3nc3ccccc23)c(=O)n(-c2ccccc2)n1C 8.67%
O=C(NCc1cc(C(F)(F)F)ccc1Cl)c1cccc2c1C(=O)c1ccc(Cl)cc1S2(=O)=O 11.7%
CCC(Sc1nc(N)c(NC(=O)c2ccc(OC)cc2)c(=O)[nH]1)C(=O)O (configuration not stated) -18.7%
Cc1ccc(S(=O)(=O)c2cc3c(=O)n4ccccc4nc3n(C)c2=N)cc1 187%
COc1ccc(CCNC(=O)CSc2cn(Cc3cccc(C)c3)c3ccccc23)cc1OC -2.31%
O=C(CCCn1c(=O)c2sccc2n(Cc2cc(=O)n3ccccc3n2)c1=O)NCc1ccco1 3.52%
Cc1c(C=O)c2ccccn2c1C(=O)c1cccs1 28.8%
CCN(c1ccccc1)S(=O)(=O)c1ccc(OC)c(NC(=O)CN(C)C)c1 10.1%
COc1ccc(Br)c(Cn2c(C)c(C(=O)NCc3ccc4c(c3)OCCO4)sc2=O)c1 3.45%
CC(C)C(=O)Nc1sc2c(c1C(N)=O)CCN(Cc1ccccc1)C2 96.8%
O=C(NCc1nnnn1-c1ccc(Cl)cc1)C1CC(=O)N(c2ccc(F)cc2)C1 (configuration not stated) -0.771%
CN1c2ccc(Cl)cc2C(=O)NC1C1CC=CCC1 (configuration not stated) 17%
Nc1ccc2nc(-c3ccccc3)cnc2c1 451%
Nc1ccc(C#Cc2ccc3c(=O)c4ccccc4oc3c2)cc1 412%
CCN(CC)CCCNc1nc(C)cc(COC)c1C#N -0.747%
CNC(=O)c1ccc(NC(=O)c2cccc(C(F)(F)F)c2)cc1 7.58%
Cc1cc(OC(=O)c2ccccc2Cl)ccc1N1C(=O)CCC1=O 7.19%
CC1CCN(C(=O)COc2cccc3c2CCN(Cc2ccccc2)C3=O)CC1 30.1%
N#CC1=C(N)OC2=C(C(=O)CCC2)C1c1cc2c(cc1Br)OCO2 (configuration not stated) -32.1%
